# TCR activator: Activators of T cell receptors: qHTS campaign | primary human leukocytes, anti-CD3, IL-2 HTRF, 48 h | Potency, µM (titrated, usually from 9.22 µM), most hits filed as activators | 330,000 tested, under 10 active; active = well fitted activation curve with a large enough effect; inconclusive = small, poorly fitted or top-dose-only effect, or another doubt; inactive = no such curve, though single readings can be large or run the other way
#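 IL-2 release read by HTRF sandwich (Eu cryptate donor, d2 acceptor, 665 nm emission) after 48 hr exposure of primary human leukocytes to compound together with anti-CD3 beads in the absence of co-stimulatory signals.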
# TSHR antag: Antagonists of the Thyroid Stimulating Hormone Receptor: HTS campaign; 330,000 tested, 0.2% active; Thyrotropin receptor (Homo sapiens), P16473; TSHR-expressing cells, TSH-stimulated cAMP HTRF, 2 h; stronger effect = lower value; activity change, negative = inhibition, % at 11.5 µM;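 active = activity change below a set negative limit, meaning inhibition stronger than a set level, cut at about -70% in these data; inconclusive = activity change between two set negative limits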
#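 Freshly harvested TSHR cells receive pin-tooled compound, then EC80 TSH at 4nM final. After 2 hours at 37 deg C, antibody in lysis buffer and cAMP-d2 are added; 30 minutes at ambient temperature precede the HTRF read.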
# gsp antag: qHTS for Antagonists of gsp, the Etiologic Mutation Responsible for Fibrous Dysplasia/McCune-Albright Syndrome: qHTS | gsp-mutant cells, cAMP HTRF, 30 min | Potency, µM (top dose mostly 76.9 µM), most hits filed as inhibitors | 340,000 tested, 0.4% active | AID 624288, 2012; calls by dose curve; cell line not stated here;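 note: intracellular cAMP measured with PDE inhibitor Ro 20-1724 present during compound exposure; nearly all actives have a fitted effect of over 65% in size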
#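 G418-selected cells were plated in DMEM/10% FBS for 16-24 h at 37C, then treated with compounds plus the PDE inhibitor […] (300 uM solution added) for 30 min at 37C. Intracellular cAMP was measured by HTRF after 30 min lysis at room temperature.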
# gsp agonist: qHTS for Agonist of gsp, the Etiologic Mutation Responsible for Fibrous Dysplasia/McCune-Albright Syndrome: qHTS. gsp mutant cells, cAMP HTRF, 30 min. Potency, µM (titrated, usually from 76.9 µM), hits mostly activators. 340,000 tested, 0.13% active. AID 624287, 2012; active = well fitted activation curve with a large enough effect; inconclusive = small, poorly fitted or top-dose-only effect, or another doubt; inactive = no such curve, though single readings can be large or run the other way; cell line not stated here;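 note: phosphodiesterase inhibitor Ro 20-1724 added with compounds to block cAMP breakdown; nearly all actives have a fitted effect of over 60% in size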
#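 Cells stably selected in G418 were plated at 2000/well, grown 16-24 hr, then given compounds in DMSO with the PDE inhibitor […] (300 uM solution added) for 30 min at 37C; cAMP was read by HTRF.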
# Pin1 inhibitor: qHTS Assay to Find Inhibitors of Pin1; Peptidyl-prolyl cis-trans isomerase NIMA-interacting 1 (Homo sapiens), Q13526; Pin1 FP peptide displacement, HiFluor488, 10 min; Potency, µM (titrated, usually from 115 µM), most hits filed as inhibitors; 390,000 tested, 0.009% active; active = well fitted inhibition curve with a large enough effect in the polarisation, with a control signal flat, not every such curve was filed as active; inconclusive = small, poorly fitted or top-dose-only effect, or effect the other way, or a change in a side signal; inactive = no such curve, though single readings can be large or run the other way; the % refers to the polarisation
# Target sequence (Q13526 whole entry, looked up): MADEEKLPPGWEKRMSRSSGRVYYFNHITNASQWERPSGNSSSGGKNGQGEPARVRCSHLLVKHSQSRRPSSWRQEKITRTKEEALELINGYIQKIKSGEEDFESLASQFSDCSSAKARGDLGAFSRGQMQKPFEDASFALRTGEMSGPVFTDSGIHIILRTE
# Hits are given with their value; 0 = inactive; ? = inconclusive; - = no result shown; [ ] = another dose, or the depositor's remark. Most compounds without a hit are left out; they make up all but 0.63% or so of the library.
SMILES,TCR activator,TSHR antag,gsp antag,gsp agonist,Pin1 inhibitor
CC1(C)CC[C@]2(C(=O)O)CC[C@]3(C)C(=CC[C@@H]4[C@@]5(C)CC[C@H](O[C@@H]6O[C@H](C(=O)O)[C@@H](O)[C@H](O[C@@H]7OC[C@H](O)[C@H](O)[C@H]7O)[C@H]6O)C(C)(C)[C@@H]5CC[C@]43C)[C@@H]2C1,0,?,45µM,-,-
c1ccc(-c2nc(NCc3cccnc3)c3ccccc3n2)cc1,0,0,0,0,0
O=C(C1CCC(CNS(=O)(=O)c2cccc3nsnc23)CC1)N1CC=C(c2ccccc2)CC1 (centres undefined),0,0,35µM,0,0
O=C(CN1CCN(C(=O)c2ccc(-c3nc4ccccc4s3)o2)CC1)Nc1ccc(F)cc1,0,0,44.7µM,0,0
O=S(=O)(c1ccc(Nc2ccc(-c3ccc4c(c3)OCCO4)nn2)cc1)N1CCCC1,0,-,0,0,0
Nc1ccc2nc(SCc3ccc([N+](=O)[O-])cc3)sc2c1,-,0,0,0,0
Cn1cc(Cl)c(C(=O)N/N=C/c2ccc3c4c(cccc24)CC3)n1,0,-79.9,0,0,0
CN(NC1OC(=O)c2ccccc21)c1c([N+](=O)[O-])cc(C(F)(F)F)cc1[N+](=O)[O-] (centres undefined),0,0,0,0[15.4 µM],0
COC(=O)c1cc(CSc2nc3ccccc3c(=O)n2C)oc1C,0,0,35µM,0,0
Cc1cc(C)n(C(=O)CSc2nc3ccccc3o2)n1,-,0,0,0,0
Cn1c(SCC(=O)NCc2ccc3c(c2)OCO3)nnc1-c1cc2ccccc2cc1O,0,0,39.8µM,?,0
COc1cc(CNc2ccc(O)cc2)cc(Br)c1OCc1ccccc1F,0,0,0,0,-
Cc1cc(C(=O)OCC(=O)c2ccc(Br)s2)c(C)o1,-,0,-,-,-
Cc1cc(C)c(Nc2cc(S(=O)(=O)O)c(N)c3c2C(=O)c2ccccc2C3=O)c(C)c1,0,0,28µM,0,-
Cn1c(/C=N/Nc2nc3ccccc3[nH]2)nc2ccccc21,0,0,0,0,0
COc1cccc(CN2CC(C(=O)NCc3cccc(N4CCCC4)c3)CCC2=O)c1 (centres undefined),0,0,3.2µM,0,0
COc1ccc(N2C(=O)C(Cl)=C(Oc3cccc(OC)c3)C2=O)cc1,0,0,28.2µM,0[15.4 µM],0
CC1(C)CC(=O)c2cnc(NCc3ccco3)nc2C1,0,0,0,0,0
Cc1noc(NS(=O)(=O)c2ccc(N/C=C/C(=O)c3ccncc3)cc2)c1C,0,0,0,?,0
COc1ccc(-c2cc(-c3ccc(Cl)cc3)c(C#N)c(SCC(=O)O)n2)cc1,0,-72,?,0,0
O=C(CCc1nc2ccccc2c(=O)[nH]1)N1CCN(C/C=C/c2ccccc2)CC1,0,0,22µM,0,0
O=C(Nc1ccccc1)C1CC(O)CN1S(=O)(=O)c1ccc([N+](=O)[O-])cc1 (centres undefined),0,0,0,0,0
COc1ccc(C2CC(C(C)(C)C)=NN2c2ccc(S(N)(=O)=O)cc2)cc1 (centres undefined),0,0,0,-,0
O=C(COC(=O)CNC(=O)c1ccc(Br)o1)Nc1ccc2c(c1)OCCO2,0,0,50µM,0,0
C(=N\Nc1nc2ccccc2[nH]1)/c1ccncc1,0,-88,0,0,0
SMILES,TCR activator,TSHR antag,gsp antag,gsp agonist,Pin1 inhibitor
CN(C)/C=C/c1onc(-c2ccccc2Cl)c1C#N,0,0,11µM,0[15.4 µM],0
Cn1c(CO)cnc1SCc1c(Cl)cccc1Cl,0,0,0,0,0
O=C(Cn1cnc2c(oc3ccccc32)c1=O)NCc1ccccc1,0,0,0,?,?
O=C(O)c1cc(O)c2c(c1)[C@@H]([C@H]1c3cc(C(=O)O)cc(O)c3C(=O)c3c(O[C@@H]4O[C@H](CO)[C@@H](O)[C@H](O)[C@H]4O)cccc31)c1cccc(O[C@@H]3O[C@H](CO)[C@@H](O)[C@H](O)[C@H]3O)c1C2=O,0,-79.0,0,-,2.51µM
Cc1cc2ccccn2c1C(=O)c1nc(N2CCOCC2)ncc1Cl,0,0,0,0,0
COc1ccc(Oc2c(O)c3ccccc3n(C)c2=O)cc1,0,0,31.6µM,0,0
CN(C)S(=O)(=O)Oc1ccsc1C(=O)Nc1ccccc1Cl,0,0,28µM,0,0
CC(=O)Nc1cc2c3c(c1)CC(=O)N3CCC2,0,0,50µM,0,0
Cc1ccc(Cl)cc1N1CCN(C(=O)Cn2ccc3ccccc3c2=O)CC1,0,0,25.1µM,0,0
COc1cc(NS(=O)(=O)c2ccc(NC(=O)c3ccccc3C(=O)O)cc2)nc(OC)n1,-,-,-,-,0
Nc1cc2c3c(cccc3c1)C(=O)N(CCN1CCCC1)C2=O,0,0,?,0[15.4 µM],?
O=[N+]([O-])c1ccc(-c2nc(Nc3cccc(O)c3)c3ccccc3n2)cc1,0,0,28µM,?,?
CN1C(=O)c2ccc(NC(=O)c3cccc4ccccc34)cc2C1=O,0,0,0,0,0
Cc1cc2cc(CN3C(=O)c4ccccc4C3=O)ccc2n1C,0,0,0,32µM,0
CC1=CC(=O)C=C(C)C1=NOS(=O)(=O)c1ccccc1,0,?,?,0,0
Cc1ccc(-c2nnc(Nc3ccccc3)c3ccccc23)cc1S(=O)(=O)N1CCOCC1,-,-,-,-,0
CCN(C(=O)CSc1nnc(-c2ccccc2)o1)c1c(N)n(Cc2ccccc2)c(=O)[nH]c1=O,0,-109,0,0[15.4 µM],0
Cc1cc(-c2c(C)[nH]n(-c3ccc(Cl)cc3)c2=O)n[nH]1,0,0,40µM,0,?
CCCC(=O)OCCNc1cc(Sc2nccn2C)c2nonc2c1[N+](=O)[O-],0,-93,0,0,0
O=C(CNC(=O)c1ccccc1)OCc1cc(=O)n2cc(Br)ccc2n1,0,0,0,5.6µM,?
O=C(CSCC(=O)Nc1nc(-c2ccc3c(c2)OCO3)cs1)Nc1nccs1,0,0,32µM,0,0
CCOC(=O)C1=C(C)N=c2s/c(=C/c3ccc(OCC(=O)O)cc3)c(=O)n2C1c1ccc(F)cc1 (centres undefined),0,0,22µM,0,?
O=C(NCc1ccc(Cl)cc1)c1ccc(S(=O)(=O)N2CCCCC2)cc1,-,0,0,0,0
CC(C)c1nc(N2CCOCC2)c(C#N)c2c1CCC2,0,0,35µM,0,0
CCOc1ccc(CCNC(=O)COC(=O)c2cccnc2Cl)cc1OCC,0,0,0,0[15.4 µM],0
Cc1cc(NC(=O)CSc2nc(C(C)(C)C)nc3ccccc23)no1,0,0,0,25µM,0
